Granule exo inh: lytic granule exocytosis inhibition; TALL-104 LAMP-1 surface exposure, flow cytometry; cells stimulated with thapsigargin and PMA; AID 651702; 360,000 compounds, 0.66% hits; inhibition, % at 10 µM;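 active = inhibition above about 55%, limit read from the data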
PP1 inh: PP1-alpha (human) inhibition in PP5 counter-screen | AID 2235 | P62136 | purified PP1alpha, OMFP fluorescence | inhibition, % at 6.7 µM | 320,000 compounds, 0.9% hits;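 active = inhibition above the mean inhibition of all tested compounds plus 3 SD, computed separately for each screening campaign, cut at about 15% in these data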
GRK2 inh: human GRK2 inhibition via aptamer displacement; bead flow cytometry, FAM-aptamer displacement from GRK2; inhibition of aptamer binding, % at 10 µM; 330,000 compounds, 0.59% hits; AID 488847;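 active = inhibition of aptamer binding above 40%, roughly 3 SD of noise, on plates passing a quality check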;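 also: median bead fluorescence of bound FAM aptamer so fluorescent compounds give negative values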
Target sequence (P25098 whole entry, looked up): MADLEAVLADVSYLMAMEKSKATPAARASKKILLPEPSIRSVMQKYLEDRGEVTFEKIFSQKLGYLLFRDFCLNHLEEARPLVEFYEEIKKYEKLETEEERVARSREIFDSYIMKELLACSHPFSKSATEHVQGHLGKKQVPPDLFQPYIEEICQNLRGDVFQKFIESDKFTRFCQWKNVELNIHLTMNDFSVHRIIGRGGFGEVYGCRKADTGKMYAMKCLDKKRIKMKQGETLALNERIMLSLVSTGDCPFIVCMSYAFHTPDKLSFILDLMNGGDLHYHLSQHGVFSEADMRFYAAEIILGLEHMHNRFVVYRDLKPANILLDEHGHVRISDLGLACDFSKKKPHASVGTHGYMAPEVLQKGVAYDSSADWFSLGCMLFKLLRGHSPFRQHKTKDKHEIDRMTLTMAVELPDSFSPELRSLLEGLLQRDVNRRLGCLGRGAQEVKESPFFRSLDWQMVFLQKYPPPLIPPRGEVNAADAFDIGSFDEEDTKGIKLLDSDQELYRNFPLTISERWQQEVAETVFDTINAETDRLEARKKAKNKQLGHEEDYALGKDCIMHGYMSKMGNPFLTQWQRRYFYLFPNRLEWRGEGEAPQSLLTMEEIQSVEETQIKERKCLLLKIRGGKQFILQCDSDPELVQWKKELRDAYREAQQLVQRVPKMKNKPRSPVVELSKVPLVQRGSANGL
Beta2AR agonist: agonists of human beta-2 adrenergic receptor inducing internalization. P07550. Am2.2-beta2AR cells, FAP receptor internalization, flow cytometry. response, % (test concentration not listed). 340,000 compounds, 0.43% hits;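 active = response above a set limit, near 3 SD of response in nonfluorescent compounds, cut at about 42% in these data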
NadD inh: inhibitors of Staphylococcus aureus NadD. purified NadD enzyme, colorimetric absorbance read-out. 360,000 compounds, 0.78% hits. inhibition, % at 20 µM; in the data active = inhibition above about 26%
Granule exo CP1: lytic granule exocytosis inhibition | shares compounds with Granule exo inh | TALL-104 cells, LAMP-1 externalization, flow cytometry; stimulated with PMA plus thapsigargin | inhibition, % at 10 µM | 1,500 compounds, 11% hits | AID 651954; in the data active = inhibition above about 60%
Of the large screens only hits and unclear results are named; the others gave an inactive call (follow-up assays come after a bar, where shown). Sampled rows, rich in hits. Any-hit rate of the full collection: about 2.9%.

CCOC(=O)C(C)Sc1nc(-c2ccccn2)ncc1OC (centres undefined)	none
COc1ccc(-c2oc3ncnc(NCCCN(C)C)c3c2-c2ccc(OC)cc2)cc1	Granule exo inh 68.9 | Granule exo CP1 inactive
CCn1c(=O)c2cc(C(=O)NCCCOC)sc2c2ccccc21	none
Cc1cc(OCCCC(=O)Nc2cccc(-n3cnnn3)c2)ccc1Cl	Granule exo inh 66 | Granule exo CP1 inactive
CCO[C@@H]1OC(C(=O)NCc2ccccc2)=C[C@H](c2csc3ccccc23)[C@H]1CCCO	none
CCCCNC(=O)c1nc(-c2cccnc2OC)oc1-c1ccc(Cl)cc1	none (no result: PP1 inh, GRK2 inh, Beta2AR agonist, NadD inh)
Cc1nc(-c2ccccn2)nc(N2CCOCC2)c1Cl	none
CCCn1nc(NS(C)(=O)=O)c2cc3cccc(C)c3nc21	none
Oc1ccc(Cl)cc1/C=C/c1ccc2cccc(O)c2n1	Granule exo inh 78 (no result: PP1 inh, GRK2 inh) | Granule exo CP1 inactive
COc1ccc2cc(C(c3nnnn3C3CCCC3)N3CCOCC3)c3nnnn3c2c1 (centres undefined)	none
COc1ccc(S(=O)(=O)Nc2ccc(O)c3ccccc23)cc1	Granule exo inh 87 | Granule exo CP1 inactive
Cc1nnc(NC(=O)c2ccc(S(=O)(=O)N3CCCCC3C)cc2)o1 (centres undefined)	none
COc1cc2c(cc1OC)C(CCc1ccccc1)=NCC2	Granule exo inh 62.7 | Granule exo CP1 inactive
COc1ccc(Cc2nnc(NC(=O)Nc3ccc(C)cc3)s2)cc1OC	Granule exo inh 65 | Granule exo CP1 inactive
C[C@@H]1CN([C@@H](C)CO)C(=O)c2cc(NS(C)(=O)=O)ccc2O[C@@H]1CN(C)Cc1ccc(C(F)(F)F)cc1	Granule exo inh 62 (no result: PP1 inh, GRK2 inh) | Granule exo CP1 inactive
c1ccc(CNc2nc(NCC3CC3)nc3cc(-c4ccccc4)sc23)cc1	Granule exo inh 71 (no result: PP1 inh, GRK2 inh, Beta2AR agonist) | Granule exo CP1 95
CC(=O)Nc1cccc(-n2c(=O)n(Cc3ccccc3)c(=O)c3[nH]cnc32)c1	Granule exo inh 56 | Granule exo CP1 inactive
CCc1cc2ccccc2nc1SCC(=O)NC1CCCC1	Granule exo inh 79 | Granule exo CP1 inactive
CSc1cccc(NC(=S)N(CCCN2CCCC2)Cc2cccn2Cc2ccc(Cl)cc2)c1	Granule exo inh 93 | Granule exo CP1 63
COc1ccc(Nc2nc(N3CCN(S(=O)(=O)N(C)C)CC3)nc3ccccc23)cc1	Granule exo inh 81.2 | Granule exo CP1 inactive
CCCn1c2c(c(=N)c3c1CCC3)CCC2	none
Cc1cccc(OCCN2C(=O)C(=O)c3cccc(C)c32)c1	none
CC(C)(C)c1ccc2cccc(F)c2n1	none (no result: PP1 inh, GRK2 inh, Beta2AR agonist)
CCOc1ccc(C(=O)Nc2ccc3nc(N4CCN(CC)CC4)cc(C)c3c2)cc1	Granule exo inh 63 | Granule exo CP1 inactive
COCCNc1nc(NCc2cccc(OC)c2)c2sc(-c3ccccc3)cc2n1	Granule exo inh 76 (no result: PP1 inh, GRK2 inh, Beta2AR agonist) | Granule exo CP1 99
COC(=O)Cc1ccc(NC(=O)c2ccc(NC(=O)c3ccco3)cc2)cc1	none
O=C(O)c1nn(CCOc2cccc(Br)c2)c(=O)c2ccccc12	Granule exo inh 73 | Granule exo CP1 inactive
COc1ccc(CCn2c(=N)c(C(=O)NC3CCCC3)cc3c(=O)n4cccc(C)c4nc32)cc1	none
O=C(c1cc2ccccc2o1)c1nc2c(n1O)CCCCC2	none
CC(=O)Oc1cccc(NC(=O)c2cccc(C(=O)Nc3cccc(OC(C)=O)c3)c2)c1	Granule exo inh 63.8 | Granule exo CP1 inactive
CCOc1ccc(-c2ccc(C3=CC(=O)C[C@H](c4ccc(F)cc4)C3)cc2)cc1	none (no result: PP1 inh, GRK2 inh, Beta2AR agonist)
C[C@H](NC(=O)Nc1ccc2c(c1)OCCO2)C(=O)O	Granule exo inh 101 | Granule exo CP1 inactive
COc1ccccc1-c1cc(C(F)(F)F)nc(S(=O)(=O)CCCC(=O)Nc2cccnc2Cl)n1	none (no result: PP1 inh, GRK2 inh)
CCOC(=O)c1c(C)oc2c1cc(O)c1ccccc12	none
CC(C)NC(=S)N/N=C/c1cc(Br)ccc1O	none
O=C(Nc1ccc(F)cc1)c1nc(S(=O)(=O)Cc2ccccc2)ncc1Cl	Granule exo inh 78 | Granule exo CP1 65
N#Cc1nc(COc2ccccc2Cl)oc1NCc1ccco1	Granule exo inh 56 | Granule exo CP1 inactive
O=C(Nc1ccc(S(=O)(=O)NC2=NCCCCC2)cc1)c1cccc(S(=O)(=O)N2CCOCC2)c1	none (no result: PP1 inh)
CCCN(CCC)S(=O)(=O)c1ccc(C(=O)Nc2ccc(S(=O)(=O)Nc3nnc(CC)s3)cc2)cc1	none (no result: PP1 inh)
O=C(CSc1nc2ccccc2[nH]1)Nc1cc(C(F)(F)F)ccc1N1CCOCC1	Granule exo inh 62 | Granule exo CP1 inactive
COC(=O)c1c(NC(=O)c2ccc(C(=O)c3ccccc3)cc2)sc2c1CC(C)(C)NC2(C)C	Granule exo inh 67 (no result: PP1 inh, GRK2 inh, Beta2AR agonist) | Granule exo CP1 63
Cc1ccccc1Nc1nc(N)nc(COC(=O)c2ccco2)n1	none (no result: PP1 inh)
CCOc1cc(CNCCO)cc(Br)c1OCc1ccccc1Cl	none
COCc1cc(C)nc(SCc2ccc(Cl)cc2)c1C#N	Granule exo inh 69 | Granule exo CP1 inactive
C=CCSc1nc(-c2ccccc2)c(C#N)c(=O)[nH]1	none
Cc1ccc(-n2nnc3c(=O)oc4ccccc4c32)cc1	Granule exo inh 93.5 | Granule exo CP1 83.0
O=C1NC[C@H](Cc2ccccc2)N(C[C@@H]2CCCN2C[C@H](Cc2ccc(O)cc2)N2C[C@H](Cc3ccc(O)cc3)N(CCc3ccccc3)C(=O)C2=O)C1=O	none (no result: PP1 inh, GRK2 inh, Beta2AR agonist)
Cc1cn2c(=O)c(C(=O)NCc3ccc4c(c3)OCO4)cnc2s1	Granule exo inh 59 | Granule exo CP1 inactive
O=C(C1=NN[C@@H]2C(=O)N(Cc3ccccc3)C(=O)[C@H]12)c1ccc(F)cc1	none
CC(=O)O[C@H]1[C@H](O)[C@H](Oc2c(O)c(C)c3c4c2[C@@H](C)CC[C@@H]4[C@@H](C)C[C@H]3C=C(C)C)O[C@@H](C)[C@H]1O	none (no result: PP1 inh)
COc1ccccc1NC(=O)CSc1nc2sc(C)c(C)c2c(=O)n1C	Granule exo inh 60 | Granule exo CP1 inactive
Cc1ccc(N2C(=O)CC(Sc3cccs3)C2=O)cc1 (centres undefined)	Granule exo inh 86.4 | Granule exo CP1 inactive
COc1ccc(CCNC(=O)c2cc3c(=O)n4ccccc4nc3n(CCCN3CCOCC3)c2=N)cc1	none
CCNCC(=O)N1c2ccccc2CCc2ccc(NC(=O)OCC)cc21	Granule exo inh 57.0 | Granule exo CP1 inactive
CCN(CC)CCn1c(=N)n(CC(=O)c2ccc(C)cc2)c2ccccc21	Granule exo inh 56 | Granule exo CP1 inactive
CCOC(=O)Nc1nc(-c2ccc(F)cc2F)cs1	Granule exo inh 65 | Granule exo CP1 inactive
Cn1nc(C(C)(C)C)cc1C(=O)N1CCCCC1c1cc(C(=O)Nc2ccccc2)no1 (centres undefined)	none (no result: PP1 inh, GRK2 inh, Beta2AR agonist)
O=S(=O)(Nc1ccc(S(=O)(=O)N2CCCC2)cc1)c1ccc(F)cc1F	Granule exo inh inconclusive (no result: PP1 inh)
